AmpC detergent: blocks E. coli AmpC beta-lactamase in detergent assay. P00811. AmpC hydrolysis of nitrocefin, absorbance 480 nm, 0.01% Triton. Potency, µM (titrated, usually from 114 µM), hits mostly inhibitors. 370,000 compounds, 0.041% hits. AID 485294; note: nearly all actives have a fitted effect of over 25% in size
Target sequence (P00811 whole entry, looked up): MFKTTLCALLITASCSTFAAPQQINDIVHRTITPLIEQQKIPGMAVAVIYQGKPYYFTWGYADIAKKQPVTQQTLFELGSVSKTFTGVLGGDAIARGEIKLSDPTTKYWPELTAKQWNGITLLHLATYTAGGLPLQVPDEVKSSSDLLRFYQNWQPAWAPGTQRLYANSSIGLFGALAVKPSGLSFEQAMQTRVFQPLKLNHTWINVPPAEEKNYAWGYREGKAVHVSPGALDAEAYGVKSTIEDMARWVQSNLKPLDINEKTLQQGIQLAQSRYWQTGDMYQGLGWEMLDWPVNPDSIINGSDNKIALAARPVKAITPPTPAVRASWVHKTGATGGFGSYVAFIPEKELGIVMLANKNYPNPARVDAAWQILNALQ
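AmpC (5.3 nM in the dispensed reagent) in 20 mM phosphate pH 7.0 with 0.01% (detergent screen) or 0.0001% Triton X-100 was preincubated with compounds for 15 min at room temperature. Nitrocefin was then added from an 800 uM solution, and hydrolysis was followed at 480 nm.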
HCMV inh: inhibitors of human cytomegalovirus; AID 1259415; activity change, negative = inhibition, % at 57.5 µM; HFF cells, HCMV-luciferase reporter, 72 h; hits give low values; 410,000 compounds, 4.5% hits; in the data active = activity change below about -60%; inconclusive = no clear call, values can overlap the other calls; inactive = above about -39%
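Two-dose cell screen: HFF monolayers treated with compounds and infected with luciferase-expressing HCMV at 1 PFU/cell, 72 h at 37C, then lysed for luciferase measurement.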
HCV inh: HCV inhibition. Huh7.5.1 HCVcc-Cre infection, luciferase reporter, 44 h. Potency, µM (highest dose often 41.8 µM), hits mostly inhibitors. 340,000 compounds, 3.4% hits
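Seed cells (1,000/well) for 4 h; treat with compound and infect with HCVcc-Cre, moi about 0.5. Incubate 44 h, then detect luciferase activity.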
FMDV inh: blocks foot and mouth disease virus. Potency, µM (top dose mostly 57.9 µM), hits mostly inhibitors. FMDV antiviral cell-based qHTS. AID 1159524. 410,000 compounds, 1.2% hits; calls by dose curve; tested in HEK293T cells; note: read-out not given here; nearly all actives have a fitted effect of over 45% in size
AmpC inh no detg: inhibitors of E. coli AmpC beta-lactamase without detergent; P00811; AmpC nitrocefin hydrolysis, absorbance 480 nm, 0.0001% Triton; Potency, µM (series often up to 57.1 µM), hits mostly inhibitors; 330,000 compounds, 0.52% hits; AID 485341; note: nearly all actives have a fitted effect of over 20% in size
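20 mM phosphate pH 7.0 + 0.01% (detergent screen) or 0.0001% Triton X-100; 5.3 nM AmpC reagent; cpd preinc 15 min RT; nitrocefin (800 uM stock) to start; A480 q20 s × 4 min; Activity was normalised to no-enzyme and no-compound control wells.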
Numbers stand for hits; n = inactive; u = inconclusive; x = no result given. The list is not random: actives were taken first. Their share in the collection is about 7.3%. Unless noted, calls come from the whole dose curve; as a rule, active = well fitted curve in the direction sought with a large enough effect; inconclusive = small, poorly fitted or top-dose-only effect, or another doubt; inactive = no such curve, though single readings can be large; an effect the other way counts as inactive or inconclusive.

SMILES | AmpC detergent | HCMV inh | HCV inh | FMDV inh | AmpC inh no detg
Cc1cccc(C(=O)NCc2nc(-c3cccc(NC(=O)c4ccoc4C)c3)oc2C)n1 | x | x | x | n | x
N#Cc1cccc(NCC(=O)Nc2cccc(S(=O)(=O)N3CCCCC3)c2)c1 | n | n | u | n | n
COc1ccc(/C(CC2OC(=O)c3ccccc32)=N\NC(N)=O)cc1 (centres undefined) | n | n | n | n | n
COc1ccc(S(=O)(=O)N2CCCCCC2)cc1N(C)S(=O)(=O)c1ccc(C)cc1 | n | -77 | u | n | n
COC(=O)[C@]1(C#N)[C@H](C)C(=O)N(C(C)C)[C@@H]1c1ccc(OC)cc1 | x | n | x | x | x
COC(=O)c1c(NC(=O)C2COc3ccccc3O2)sc2c1CCN(C(C)=O)C2 (centres undefined) | n | n | u | 35µM | n
CC(C)Cc1ccc(CN2CCCC(NC(=O)c3ccnn3C)C2)cc1 (centres undefined) | n | -80 | 11µM | u | n
CCCCN(CC)S(=O)(=O)c1ccc(C(=O)N=c2sc3cc(NC(C)=O)ccc3n2C)cc1 | n | -72 | u | n | n
Cn1nnnc1Sc1ncnc2scc(-c3ccccc3Br)c12 | n | -93 | x | u | n
COc1ccc2c(c1)-c1nc(-n3ncc(C(=O)NCc4cccc(C)n4)c3C3CC3)ncc1CC2 | x | x | x | n | x
OC1(C#Cc2c(-c3ccsc3)oc3ccc(N4CCOCC4)cc23)CCCCC1 | x | n | 5.6µM | n | x
COc1cc(/C=N/NS(=O)(=O)c2ccc(C)cc2)ccc1OCc1ccc(C(=O)O)cc1 | n | n | n | n | n
CCN(CC)S(=O)(=O)c1ccc(NC2c3ccccc3C(=O)N2c2ccc(C)cn2)cc1 (centres undefined) | n | n | 14.1µM | n | n
Cc1nc(-c2ccccn2)nc(SCC(=O)c2ccccc2)c1Cl | n | -82 | n | u | n
COc1cc2c(cc1NC(=O)C(C)OC(=O)c1ccc(S(=O)(=O)Nc3ccccc3Cl)cc1)oc1ccccc12 (centres undefined) | n | n | u | n | n
O=C(O)C(=Cc1ccc([N+](=O)[O-])cc1)c1ccccc1 | x | n | x | x | x
Cc1ccc(S(=O)(=O)C[C@@H]2OC[C@H](Cc3ccccc3)N2S(=O)(=O)c2ccc(C)cc2)cc1 | x | -61 | x | n | x
CCCCCCCC(=O)C(C)C(=O)N(C)[C@H](Cc1ccc(OC)cc1)C(=O)N(C)[C@H](C(N)=O)C(C)C (some centres undefined) | x | n | 0.56µM | n | n
CC(C)C[C@H](NC(=O)c1[nH]cnc1C(=O)N[C@@H](Cc1ccccc1)C(=O)OC(C)(C)C)C(=O)OCc1ccccc1 | n | n | n | n | n
COc1ccc(/C=N/Nc2nc(Nc3ccccc3)nc(N3CCCCC3)n2)c(OC)c1 | n | u | n | n | u
CN(Cc1ccccc1)S(=O)(=O)c1cc(Br)cc2c1N(C(=O)C1CC1)CC2 | n | -71 | x | n | x
COc1ccc(CC(=O)N2CCc3c([nH]c4ccccc34)C2c2ccc(SC)cc2)cc1 (centres undefined) | n | n | x | n | x
Cc1nc(-c2ccc(F)cc2)c(CC(=O)Nc2ccc(C)c(S(=O)(=O)N3CCOCC3)c2)s1 | n | x | 7.94µM | u | n
CCOC(=O)C1CCN(C(=O)c2ccc3c(c2)N=C(CC)c2cc(C)ccc2S3)CC1 | n | n | x | n | x
CCc1ccc(N2C(=O)c3sc4nnc(-c5ccccc5)c(=O)n4c3C2=O)cc1 | n | -77 | n | n | n
SMILES | AmpC detergent | HCMV inh | HCV inh | FMDV inh | AmpC inh no detg
COc1ccc(Br)cc1CNC(=O)CCSCc1ccc(Cl)cc1 | n | n | x | n | x
CCOC(=O)N1CCc2c(sc(NC(C)=O)c2C(N)=O)C1 | x | n | n | n | x
CC(=O)c1ccc(OCCCC(=O)Nc2ccc(Cl)c(S(=O)(=O)N3CCOCC3)c2)cc1 | x | -79 | 2.5µM | 16µM | x
Cc1cc(C2=NNC(=NC3CC3)SC2)c(C)n1Cc1ccco1 | n | -98 | u | 3.2µM | n
COc1cc2cnncc2cc1OC | n | n | n | n | n
O=C(Cn1c(=O)n(Cc2nc(-c3ccccc3)no2)c(=O)c2ccccc21)Nc1cccc(C(F)(F)F)c1 | n | n | x | 20µM | x
